Among all 50,000 compounds or so, about 800 (1.6%) showed an effect of 50% or more. The entries come from a sample that favours strong results as a whole.

Bcl-2-like protein 10 (Homo sapiens), sequence (Q9HD36 whole entry, looked up): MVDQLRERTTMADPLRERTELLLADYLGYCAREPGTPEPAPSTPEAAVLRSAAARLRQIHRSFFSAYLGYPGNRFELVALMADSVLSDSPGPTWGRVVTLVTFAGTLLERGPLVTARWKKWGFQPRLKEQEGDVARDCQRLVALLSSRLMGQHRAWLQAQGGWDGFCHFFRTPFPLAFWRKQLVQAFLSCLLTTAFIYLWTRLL

The experiment concerns the target Bcl-2-like protein 10 (Homo sapiens) (UniProt Q9HD36). Description: TR3 peptide-Bcl-B binding displacers, biochemical primary FP assay, phenotype converters (AID 1240).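 Further: 0% = Bcl-B with tracer peptide and DMSO and 100% = tracer peptide lacking Bcl-B.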 Conditions: GST-Bcl-B / FITC-TR3 peptide fluorescence polarization; stronger effect = higher value; compound at 3.75 mg/L.
Regarding `O=C1/C(=C/c2ccco2)SC(=S)N1c1ccc(F)cc1`, the displacement is 7.9%. As for `O=C(Cn1cc(/C=C2\SC(=S)NC2=O)c2ccccc21)Nc1ccccc1`, the figure is -11.9%; as for `O=S1(=O)CCC(NC(=S)SCCOc2ccccc2OCCO)C1` (stereo unspecified), 6.3%. Regarding `CC(C)C(=O)Nc1cc(C(F)(F)F)cc(C(F)(F)F)c1`, the displacement is -2.9%. As for `N#C/C(=C\c1cn(CC(=O)Nc2ccccc2)c2ccccc12)C(=O)Nc1ccccc1Cl`, the figure is 126%; as for `COc1ccc(/C=C2N=C(/C=C/c3ccccc3)OC/2=O)cc1`, 88.6%; as for `O=C(NC1CCCCC1)c1ccc(Cl)c(Cl)c1`, 3.3%.

On to `Cc1cc(Nc2ccccc2)n2c(nc3ccccc32)c1C#N`, for which the displacement was determined as -2.8%. To `Cc1cccc(C(=O)Oc2ccc(/C=C3/N=C(c4ccccc4)OC3=O)cc2)c1` belongs 0.5%. As for `Cc1ccc(N2C(=O)NC(=O)/C(=C/c3ccc(-c4ccc(F)cc4)o3)C2=O)cc1`, the figure is 40.5%. To `COc1cccc(/C=C(\C#N)c2nc(-c3ccc(Br)cc3)cs2)c1` belongs -7.3%. As to `COc1ccc(C(=O)Nc2ccc(N(C)C)cc2)cc1`, the displacement is 6%. To `c1cc2c(cc1NC1CCCCC1)OCO2` belongs 130%.

Take `CCOc1ccccc1N1CCN(C(=O)C(Sc2ccccc2)c2ccccc2)CC1` (stereo unspecified): the displacement was determined as -4.4%. To `O=C(CC1S/C(=N\N=C\c2cccs2)NC1=O)Nc1ccc(Cl)c(Cl)c1` (stereo unspecified) belongs 7.8%; to `CC(C)(C)NC(=O)c1cc2nc(-c3ccccc3)cc(C(F)(F)F)n2n1`, 13%; to `Cn1c(-c2cc3ccc(O)c(CN4CCOCC4)c3oc2=O)nc2ccccc21`, 19.1%. To `O=C(Oc1ccc(/C=N/NS(=O)(=O)c2ccc(Cl)cc2)cc1)c1ccco1` belongs 6.4%; to `CCCCOc1cccc(NC(=O)c2cccc([N+](=O)[O-])c2C)c1`, 5%. Consider `Cc1ccc(C(=O)Nc2c(C(=O)N3CCC(Cc4ccccc4)CC3)cnn2-c2ccccc2)cc1`, for which the displacement is -8.3%. To `O=C1/C(=C/c2ccc(I)o2)SC(=S)N1c1cccc(C(F)(F)F)c1` belongs 55.7%. To `CCN1C(=O)c2cccc3c(NC(=O)c4ccc(Oc5ccccc5)cc4)ccc1c23` belongs -14.2%; to `CCOC(=O)C1=C(C)N=c2s/c(=C\c3ccc(OCC)cc3)c(=O)n2C1c1ccccc1` (stereo unspecified), -1%; to `Cc1cccc(NC(=O)c2c(NC(=O)C(C)(C)C)sc3c2CCC3)c1`, -2.3%. As for `O=c1oc2ccccc2cc1-c1nc2ccccc2s1`, the figure is -1%.

`Cc1ccc2c(c1)NC(c1ccc(Cl)cc1Cl)C1=C(CC(C)(C)CC1=O)N2` (stereo unspecified): the displacement was determined as 13.5%. With `C=CCN1C(=O)/C(=C\c2ccc(-c3ccc([N+](=O)[O-])cc3Cl)o2)C(=O)NC1=S`, the displacement worked out at 21%. As for `O=C(c1ccccc1)N1CCN(C2CC(=O)N(CCc3ccccc3)C2=O)CC1` (stereo unspecified), the figure is 3.9%; as for `Fc1ccc(-c2nnn(Cc3c(F)cccc3Cl)n2)cc1`, -6.4%.

On to `COc1cc(/C=c2\sc3nc4ccccc4n3c2=O)cc(Cl)c1OCCOc1ccc(Br)cc1`, for which the displacement worked out at -2.9%. With `CCn1nnnc1-c1ccc(OC)c(S(=O)(=O)Nc2ccc(Br)cc2)c1`, the displacement came to 58.3%.

Consider `COc1cc(OC)cc(C(=O)Nc2ccc(-c3nc4cc(C)cc(C)c4o3)cc2)c1`, for which the displacement turned out to be 55.3%.

For the compound `COc1ccc(OC)c(/C=C2/SC(=S)N(CNc3cccc(Cl)c3)C2=O)c1`, the displacement worked out at 57%.

Regarding `CCOC(=O)C1=C(O)/C(=C/c2ccc(N(C)C)cc2)SC1=Nc1cccc(Cl)c1`, the displacement came out at -53.7%. To `CCC(C)NC(=O)C(=O)NCCc1ccccc1` (stereo unspecified) belongs 5.5%; to `Cc1ccccc1OCCn1cc(C=C2C(=O)NC(=S)NC2=O)c2ccccc21`, 6.1%; to `O=C(Nc1cccc(C(F)(F)F)c1)c1cccc(N2C(=O)c3ccccc3C2=O)c1`, -5.6%.

Take `N#C/C(=C/c1ccc(Cl)cc1)C(=O)Nc1cccc(Br)c1`: the displacement is -9.8%. To `CCOC(=O)C1=C(O)/C(=C/c2ccc(-c3ccccc3)cc2)SC1=Nc1ccc(OC)cc1` belongs -6%. To `COc1ccc(/C=C2\C=C(c3ccc(Cl)cc3)OC2=O)c(OC)c1` belongs 25.2%; to `COC(=O)c1ccc(NC(=O)CC(c2ccccc2)c2ccccc2)cc1`, -0.2%.

On to `CCCSc1nnc2n(-c3ccc(OC)cc3)c(=O)c3c4c(sc3n12)CCCC4`, for which the displacement was found to be 34.9%.

Turning to `Cc1ccc(/C(=N\S(=O)(=O)c2cccc([N+](=O)[O-])c2)Nc2ccccc2)cc1`, the displacement is 13.2%. As for `Cc1ccc(S(=O)(=O)Nc2ccccc2C(O)C[N+](=O)[O-])cc1` (stereo unspecified), the figure is -4.2%; as for `O=C1c2ccccc2-c2onc3ccc(Nc4cccc([N+](=O)[O-])c4)c1c23`, 24.2%.

Turning to `O=c1/c(=C\c2ccc(OCc3cccc4ccccc34)cc2)sc2nc3ccccc3n12`, the displacement came out at 11.6%. As for `CSc1nc2sc3c(c2c(=O)n1Cc1ccccc1)CCN(C)C3`, the figure is -6.8%; as for `CC(Cc1ccccc1)NC(=O)CC(c1ccccc1)c1ccc(O)c(Cl)c1Cl` (stereo unspecified), 2.6%. To `CCOC(=O)C1=C(C)N=c2s/c(=C\c3ccc(OC)c(O)c3)c(=O)n2C1c1ccc(Cl)cc1` (stereo unspecified) belongs -5.3%. For the compound `COc1cc(/C=N/N2C(=O)C3C4C=CC(CC4)C3C2=O)cc(I)c1O` (stereo unspecified), the displacement is 3.3%.

Take `COc1ccc(C2=C/C(=C/c3cccs3)C(=O)O2)cc1`: the displacement was 7.8%. To `Cc1ccc(N2C(=O)/C(=C/c3cc(C)n(C)c3C)C(=O)NC2=S)cc1` belongs 97%. To `O=C(/C=C/c1ccccc1)Nc1nc2ccc(Br)cc2s1` belongs 15%; to `O=C(CCN1C(=O)/C(=C\c2cccs2)SC1=S)Nc1ccccc1C(=O)O`, 19.8%; to `Cc1cc(C=C2C(=O)NC(=O)NC2=O)c(C)n1-c1ccc(N2CCOCC2)cc1`, 126%.

In the case of `O=C(/C=C/c1ccccc1OC(=O)c1cccnc1)c1ccccc1`, the displacement was -10.4%.

Take `O=C1NC(=O)N(c2ccc(Cl)cc2)C(=O)/C1=C/c1ccsc1`: the displacement was -24.1%. As for `Cc1ccc(OCc2nc(-c3cccnc3)no2)c(Br)c1`, the figure is 10.7%; as for `Cn1c(=O)cc2c3c(c(Oc4ccccc4)ccc31)C(=O)c1ccccc1-2`, 108%. Take `Cc1ccc(N2C(=O)c3ccc(C(=O)Nc4cccc(C)c4C)cc3C2=O)c(C)c1`: the displacement was determined as 6.6%. Regarding `Cc1ccc(NC(=O)c2cnn(-c3ccccc3)c2NC(=O)c2ccccc2Cl)cc1C`, the displacement is 3.3%. As for `Cc1ccc(C)c(NC(=O)C2C3C4CCC(C4)C23)c1` (stereo unspecified), the figure is -7.2%; as for `O=C(CSc1nc2ccccc2s1)Nc1ncccn1`, 57.1%. `O=C1C2ON(c3ccccc3)C(c3ccccc3)C2C(=O)N1Cc1ccccc1` (stereo unspecified): the displacement was 5.9%. With `COc1cc(/C=C2/C=C(c3ccccc3)OC2=O)ccc1C`, the displacement was -4.5%.

On to `CC1=C(C#N)C(=O)NC(=O)/C1=C\c1ccc(-c2cccc(Cl)c2)o1`, for which the displacement is 24.7%.

The record behind these values is PubChem BioAssay AID1240 (Sanford-Burnham Center for Chemical Genomics, 2008).
